Assay results from paper PMC4552634, “A New Set of Chemical Starting Points with Plasmodium falciparum Transmission-Blocking Potential for Antimalarial Drug Discovery” (PLoS ONE, 2015).
Among all 13,000 compounds or so, about 3,200 (25%) showed an effect of 50% or more. This is one part of the list.

The molecules below were run on P. falciparum stage V gametocytes. Conditions: 48 h, 5 µM; inhibitor.
Design: BacTiter-Glo ATP luminescence viability of purified stage V gametocytes in 384-well plates, per cent inhibition versus DMSO

Compound	% Inhibition
CCOc1cc(C(=O)NCCN2CCCCC2)ccc1-c1nc2ccc(Cl)cc2[nH]1 [TCMDC-140913]	5.667%
Cc1ccc(NC(=O)c2ccc(N3CCC(c4ccccc4C)CC3)nc2)cc1 [TCMDC-134594]	8.038%
CCCCCCNc1cc(C)nc2ccc(OC)cc12.Cl [TCMDC-137623]	-4.593%
O=C(NC1CC1)c1ccc2cc(C(=O)N3Cc4ccccc4C(c4ccccc4)C3)ccc2c1 (stereo not drawn) [TCMDC-131863]	5.684%
CC(=O)Nc1ccc2[nH]cc(C3CCN(CCC4CCN(C(=O)/C=C/c5ccc(Cl)c(Cl)c5)CC4)CC3)c2c1 [TCMDC-139854]	30.15%
Cc1cc(N2CCCC2)nc(Nc2ccc(NC(=O)c3ccccc3)cc2)n1 [TCMDC-124713]	-11.14%
Cc1cccc2nc(-c3ccc(-c4cccc(CNCCc5ccncc5)c4)s3)[nH]c12.O=C(O)C(F)(F)F [TCMDC-132853]	-22.63%
Cc1nc(SCC(=O)N2CCCC2=O)c2c(C)c(C)sc2n1 [TCMDC-123558]	5.306%
NC1CCCN(Cc2cccc(-c3ccc(-c4nc5ccc(C(F)(F)F)cc5[nH]4)cc3)c2)C1 (stereo not drawn) [TCMDC-133839]	50.43%
NC(=O)c1cc2nc(NC3CCC3)nc(Nc3cccc4[nH]ncc34)c2[nH]1 [TCMDC-137005]	21.61%
CCCc1cc(Cc2cnc(N)nc2N)cc(CCC)c1O [TCMDC-137695]	-57.47%
O=C(NCc1cccc(C(F)(F)F)c1)c1ccc(CNC(=O)c2ccc(O)c(-c3ccc(Cl)c(Cl)c3)c2)cc1 [TCMDC-140834]	9.818%
O=C(Nc1cccc(-c2ccc(-c3nc4ccc(F)cc4[nH]3)cc2)c1)c1cccnc1 [TCMDC-136923]	8.252%
O=C(/C=C/c1ccc(Cl)c(Cl)c1)NCCCCCCN1CCCN(C(=O)Nc2ccc(Cl)c(Cl)c2)CC1 [TCMDC-135933]	52.33%
CCN(Cc1ccccc1)C1CCN(Cc2cc(Br)ccc2O)CC1 [TCMDC-123661]	1.171%
c1cncc(CNc2ncc(-c3ccsc3)c(-c3nccs3)n2)c1 [TCMDC-125368]	23.89%
c1ccc(-c2[nH]ncc2Nc2ccnc3ccccc23)nc1 [TCMDC-138641]	-8.718%
COc1ccc(Cc2c(C)nc3nc(N)nc(N)c3c2C)cc1OC [TCMDC-137649]	1.878%
O=C(/C=C/c1ccc(C(F)(F)F)cc1)NCCCCCN1CCCN(C(=O)Nc2cccc(Cl)c2)CC1 [TCMDC-136108]	-11.12%
Cc1nc(N)nc(N)c1CCCOc1ccc(Br)cc1 [TCMDC-138068]	-19.95%
CN1CCC(C(=O)Nc2ccc(-c3ccc(-c4nc5ccccc5[nH]4)s3)cc2)CC1 [TCMDC-132179]	54.96%

Compound	% Inhibition
COc1ccc(S(=O)(=O)NC2CCN(c3ccnc4cc(Cl)ccc34)C2)cc1 (stereo not drawn) [TCMDC-133649]	9.561%
CN(C)CC(=O)N(Cc1ccc(Cl)c(Cl)c1)Cc1csc(-c2ccc(CNCc3ccccc3)cc2)n1 [TCMDC-141814]	21.62%
Cn1cncc1C(=O)Nc1cccc(-c2cccc(-c3nc4ccc(C(F)(F)F)cc4[nH]3)c2)c1 [TCMDC-137061]	89.86%
Oc1cccc(CCNCCCCCCNCCc2ccc(Cl)cc2)c1 [TCMDC-131285]	116.7%
CCCCCCCCn1ccc(=N)cc1 [TCMDC-125630]	13.04%
Fc1ccc(CN2CCN(c3ncnc4cc(-c5ccccc5)sc34)CC2)cc1 [TCMDC-132385]	-47.67%
Fc1ccc2ncc(Cl)c(CCN3CCC(NCc4cc5c(cn4)OCCO5)CC3)c2c1 [TCMDC-133446]	74.26%
Cc1cc(NCCC(=O)Nc2ccccc2)nc(NCCc2cccnc2)n1 [TCMDC-134880]	47.41%
Cn1cnc2nc(NCCc3ccccc3)nc(NCc3cccc4ccccc34)c21 [TCMDC-131862]	52.06%
COc1ccc2nccc([C@@H](O)CN3CCC(NCc4cnc5c(c4)NC(=O)CS5)C(F)C3)c2c1 (stereo partly drawn) [TCMDC-141716]	19.26%
Cc1cc(OCCCN2CCC(NS(=O)(=O)c3ccc(Cl)c(Cl)c3)CC2)c2ccccc2n1 [TCMDC-136278]	-51.1%
S=C(Nc1cccc(Cl)c1)NC1CCN(c2ccnc3cc(Cl)ccc23)C1 (stereo not drawn) [TCMDC-133400]	41.6%
O=C(/C=C/c1cc([N+](=O)[O-])ccc1Cl)N1CCC(CCN2CCC(c3c[nH]c4ccccc34)CC2)CC1 [TCMDC-139911]	95.76%
C=CCOc1cccc2c1CCN(CCN1CCC(NC(=O)c3ccc(-c4ccc(Cl)cc4)cc3)CC1)C2 [TCMDC-135633]	-61.81%
Cc1onc(-c2ccccc2)c1-c1nc(NCCC(c2ccccc2)c2ccccc2)no1 [TCMDC-134203]	3.551%
O=C(C=Cc1ccc(Cl)c(Cl)c1)NCCCCCN1CCC(CCCNS(=O)(=O)c2cccc(C(F)(F)F)c2)CC1 [TCMDC-139591]	107.6%
O=C(O)C(F)(F)F.c1ccc(CNCc2ccc(-c3ccc(-c4nc5ccccc5[nH]4)cc3)cc2)cc1 [TCMDC-132711]	-28.39%
Cc1c(Cc2ccccc2)c(=O)oc2c(C)c3c(cc12)CN(CC(C)c1ccccc1)CO3 (stereo not drawn) [TCMDC-125127]	34.31%
CC(C)(Oc1c(C2CCN(CCCCNC(=O)c3ccc(-c4ccc(Cl)cc4)cc3)CC2)ccc2c1CCCC2)C(N)=O [TCMDC-134939]	-3.044%
Cc1[nH]c2ccc(NS(C)(=O)=O)cc2c1C1CCN(CC2CCN(C(=O)/C=C/c3ccc(Cl)c(Cl)c3)CC2)CC1 [TCMDC-140125]	-39.53%
NCC1(c2nc(-c3ccc(Cl)c(O)c3)c(-c3ccncc3)[nH]2)CCCCC1 [TCMDC-141154]	57.41%
